# Assay outcomes deposited in PubChem BioAssay by National Center for Advancing Translational Sciences (NCATS).
# DRD3 agonist – D3 dopamine receptor (human) agonism. D3R DiscoveRx beta-arrestin cells, luminescence, 90 min. max activation, %. hit rate 0.58% among 410,000. P35462; in the data active means max activation above about 30%; further: 0% is about no effect
#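 Agonist mode: compounds and dopamine controls were applied to plated cells for 90 min at 37 degrees C after an overnight attachment at 1500 cells/well. Luminescent read-out followed 30 - 60 minutes at room temperature with DiscoveRx detection reagent.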
# D3 antag – antagonists of human D3 dopamine receptor; P35462; D3R cells, DiscoveRx beta-arrestin luminescence, antagonist mode; active compounds read low; AID 652054; hit rate 2.5% among 360,000; max response, negative = inhibition, %; in the data active means max response below about -50%; inconclusive means no clear call, values can overlap the other calls; further: on the % scale 0 is the no-effect control and ±100 the full control effect
#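 Cells expressing the human receptor were seeded at 1500 cells/well, incubated overnight at 37 degrees C in 5% CO2, then exposed to library compounds with dopamine controls for 90 minutes at 37 degrees C before luminescent detection.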
# GLP1R inv ag – GLP-1 receptor (human) inverse agonism | P43220 | HEK293 GLP-1R CRE-luciferase, luminescence, 24 h; GLP-1R form is constitutively active | Potency, µM (highest dose often 38.3 µM), inactives show at the top dose activity change, negative = inhibition, usual class: inhibitors | hit rate 1.6% among 410,000; further: potency means the concentration at half of the fitted maximal effect; on the % scale 0 is the no-effect control and ±100 the full control effect; nearly all actives have a fitted effect of over 55% in size
# Target sequence (P43220 whole entry, looked up): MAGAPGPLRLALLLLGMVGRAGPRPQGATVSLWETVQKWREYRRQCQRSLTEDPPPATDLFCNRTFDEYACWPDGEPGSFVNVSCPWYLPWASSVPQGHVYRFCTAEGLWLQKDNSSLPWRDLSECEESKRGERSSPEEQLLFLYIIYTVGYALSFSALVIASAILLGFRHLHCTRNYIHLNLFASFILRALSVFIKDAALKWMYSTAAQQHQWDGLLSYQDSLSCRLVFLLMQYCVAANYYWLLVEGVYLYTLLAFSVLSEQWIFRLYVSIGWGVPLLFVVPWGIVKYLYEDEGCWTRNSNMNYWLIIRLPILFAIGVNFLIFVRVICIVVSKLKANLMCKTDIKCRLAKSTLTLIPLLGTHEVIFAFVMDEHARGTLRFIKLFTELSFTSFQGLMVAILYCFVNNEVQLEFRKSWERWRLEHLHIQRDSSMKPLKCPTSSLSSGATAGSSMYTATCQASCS
#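 Constitutively active GLP-1R drives a cAMP-responsive luciferase in stably transfected HEK293 cells; test compounds are added after overnight (12 h) attachment and left 24 hr, and signal loss in luminescence marks inhibition.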
# GLP1R ag – activates the human GLP-1 receptor; P43220; HEK293 GLP-1R CRE-luciferase, luminescence, 4-6 h; cells express a hypersensitive GLP-1R form; Potency, µM (series often up to 45.6 µM), for the others: top-dose activation, hits mostly activators; hit rate 0.007% among 380,000; AID 624172; further: potency means the concentration at half of the fitted maximal effect; % of control where 0% means no effect
# GLP1R cytotox – cytotoxicity counter-screen for GLP-1 receptor inverse agonists. HEK293 cAMP-luciferase reporter cells, luminescence, 24 h. Potency, µM (titrated, usually from 38.3 µM), for inactives: at the top dose activity change, negative = inhibition, usual class: inhibitors. hit rate 0.13% among 410,000. AID 624418;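 further: loss of luciferase light is scored as toxicity; potency means the concentration at half of the fitted maximal effect; on the % scale 0 is the no-effect control and ±100 the full control effect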
#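 A 23 nL compound transfer followed 12 hours of cell culture at 37 deg C; exposure then lasted 24 hr. Luciferase assay detection reagent was dispensed and plates read for luminescence after a 12 min room-temperature wait.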
# ClpP mod – qHTS Assay for Activators of ClpP | ATP-dependent Clp protease proteolytic subunit (Bacillus subtilis (strain 168)), P80244 | purified B. subtilis ClpP, FRET peptide cleavage, 20 min | Potency, µM (highest dose often 57.5 µM), without a hit: at the highest dose activity change, negative = active | hit rate 1.9% among 340,000 | AID 651965, 2013; active means well fitted falling curve with a large enough effect; inconclusive means small, poorly fitted or top-dose-only effect; inactive means no such curve, though single readings can be large or run the other way; further: potency means the concentration at half of the fitted maximal effect; the source files actives as falling curves though it sought activators and does not explain the sign; nearly all actives have a fitted effect of over 65% in size
# Target sequence (P80244 whole entry, looked up): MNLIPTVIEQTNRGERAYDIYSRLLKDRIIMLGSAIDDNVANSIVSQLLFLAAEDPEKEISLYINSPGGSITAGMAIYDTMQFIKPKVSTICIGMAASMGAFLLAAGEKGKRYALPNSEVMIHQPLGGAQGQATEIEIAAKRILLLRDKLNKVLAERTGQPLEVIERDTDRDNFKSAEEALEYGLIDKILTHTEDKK
#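 FRET quenching reversal measured ClpP activation: 10 microg/mL B. subtilis ClpP at pH 8 with the FRET-FV decapeptide, read at 430 nm after 320 nm excitation. The 20-min minus 0-min signal was scaled between DMSO/no-enzyme wells and ADEP (5.8 microM final).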
# * marks the source's active call; other numbers are inactive results; u = inconclusive; x = no result shown. Most compounds without a hit are left out; they make up all but 5.7% or so of the library. Unless noted, the call rests on the fitted dose curve; in most records, active means well fitted curve in the direction sought with a large enough effect; inconclusive means small, poorly fitted or top-dose-only effect, or another doubt; inactive means no such curve, though single readings can be large; an effect the other way counts as inactive or inconclusive.
SMILES,DRD3 agonist,D3 antag,GLP1R inv ag,GLP1R ag,GLP1R cytotox,ClpP mod
Cn1c(=O)c2[nH]c(Br)nc2n(C)c1=O,1,x,x,-1%,x,x
COc1ccc(C)cc1NS(=O)(=O)c1cccc2nonc12,2,-52*,-1%,0%,8%,2%
O=C(CN1c2ccc(Br)cc2-c2ccccc2S1(=O)=O)N1CCCCC1,1,x,11%,x,1%,-3%
COc1ccc2c(c1)O[C@H](c1ccc3c(c1)OCO3)[C@@H](OC(=O)N[C@H]1CCCc3ccccc31)C2=O,54*,1,-21%,-1%,-4%,-5%
Cc1ccc(-c2nnc(Nc3ccccc3)c3ccccc23)cc1S(=O)(=O)NCC1CCCO1 (configuration not stated),-4,-29,-4%,-5%,-19%,1%
CSCCC(NC(=O)c1ccccc1)C(=O)N1CC(C)OC(C)C1 (configuration not stated),4,2,6%,0%,1%,2%
Cc1ccc(C(=O)CSC2=C(C#N)C(c3ccco3)C3=C(CC(C)(C)CC3=O)N2)cc1 (configuration not stated),-1,-59*,u,0%,134%,-14%
N#Cc1c(N)oc(-c2ccc3c(c2)OCO3)c1-c1ccc2c(c1)OCO2,-3,14,-12%,2%,-16%,14µM*
CCC(C)N(CCNC(=O)c1ccc2c(c1)NC(=O)c1ccccc1S2)C1CCCCC1 (configuration not stated),-25,-12,3.5µM*,6%,u,2%
O=C(NNc1cc(C(F)(F)F)ccc1Cl)c1ccc(=O)[nH]c1,5,5,3.5µM*,9%,-8%,x
Cc1nc(SCC(=O)NCC(F)(F)F)c2c(-c3cccs3)csc2n1,0,-4,u,-5%,-9%,0%
CSc1ccc(CCNC(=O)c2csc3c2CCCCC3)cc1,-3,x,u,x,-4%,-1%
CCN1CCN(c2ncc3c(n2)CCN(Cc2ccc(C)s2)C3)CC1,-12,x,u,x,-2%,-3%
Cc1cccc(Cn2c(=O)n(CCc3ccccc3)c(=O)c3sc4ccccc4c32)c1,1,x,14%,1%,-2%,-22%
CCc1nc2c(OCC3CCCCC3)cccn2c1N(C)C(=O)c1ccccc1F,-4,-57*,u,-2%,5%,-1%
O=C(Nc1ncc2c(n1)-c1ccccc1OC2)c1ccc(Cl)cc1Cl,4,7,0%,-10%,5%,35µM*
COc1cccc(CNC(=O)c2ccc(-c3nc(CS(=O)c4ccccc4)c(C)o3)cc2)c1 (configuration not stated),-2,x,-17%,x,-14%,-17%
COc1ccc(S(=O)(=O)N2c3cc(C)ccc3OCC2C(C)(C)C)cc1 (configuration not stated),-4,-24,5µM*,-1%,-22%,-2%
COc1ccc(N2CC(NC(=O)/C=C\c3ccccc3)CC2=O)cc1OC (configuration not stated),4,x,-4%,0%,0%,-1%
O=C(COC(=O)Cn1[nH]c(=O)c2ccccc2c1=O)NNC(=O)c1ccc(Br)cc1,-34,-118*,20%,-2%,-5%,5%
COC(=O)C[C@H]1c2cc(C(F)(F)F)ccc2S(=O)(=O)N1Cc1ccc(OC)cc1,48*,8,-4%,2%,-7%,2%
COc1ccc(COc2ccc3c(C)cc(=O)oc3c2)cc1,0,22,21%,30%,-13%,5%
OCCNCCCCOc1cccc(Br)c1,-26,-27,u,-3%,4%,2%
CCOc1cc(NC(=O)C2CCCCC2)c(OCC)cc1NC(=O)c1ccccn1,49*,17,u,9%,-3%,x
CC(NCc1ccc(S(N)(=O)=O)cc1)C(=O)N1CCc2ccccc21 (configuration not stated),-3,2,2%,-2%,4%,0%
SMILES,DRD3 agonist,D3 antag,GLP1R inv ag,GLP1R ag,GLP1R cytotox,ClpP mod
Cc1ccc(OCCCn2ccnc2)c([N+](=O)[O-])c1,0,-9,38%,1%,7%,1%
COc1ccc(C2Nc3ccccc3C(=O)N2c2ccc(C)cc2)cc1Cn1nc(C)c([N+](=O)[O-])c1C (configuration not stated),-12,-22,-16%,-2%,-19%,-5%
O=C(/C=C/c1cccnc1)/C=C/c1cccnc1,-17,-102*,u,-4%,u,0%
CC(C)(C)c1ccc(C(=O)N2CCN(Cc3cc(=O)n4nc(-c5ccccc5F)sc4n3)CC2)cc1,-3,x,0%,x,4%,-11%
COc1ccc(OCC(O)CN2CCc3ccccc3C2)cc1 (configuration not stated),-16,-107*,u,-1%,-12%,0%
NS(=O)(=O)c1cccc(NC(=O)COC(=O)c2ccc(S(=O)(=O)N3CCOCC3)cc2)c1,3,-11,18%,-1%,-3%,3%
O=C(NNC(=O)c1cccc(O)c1)Nc1ccc([N+](=O)[O-])cc1,-6,-57*,-1%,-5%,-3%,x
CCN(C(=O)Cn1c(C(=O)OC)cc2sccc21)c1cccc(C)c1,8,x,u,x,-11%,-1%
CCCCCCc1c(O)c2ccccc2[nH]c1=O,-6,4,19%,-6%,2%,25µM*
NNC(=O)c1cccc(COc2ccc(Br)cc2)c1,-5,20,5µM*,-2%,-16%,1%
COc1cc(C2CC(=O)c3cnc(NC(=O)COc4ccccc4)nc3C2)cc(OC)c1OC (configuration not stated),36*,6,0%,-8%,-11%,1%
O=C(Oc1c(Cl)cc(Cl)c2cccnc12)c1cccc([N+](=O)[O-])c1,-29,-94*,13µM*,2%,u,2%
CCOC(=O)CSc1nc2cc(OC)c(OC)cc2cc1C#N,x,x,x,x,x,32µM*
O=C(NCCc1ccccc1)C1CCCN1C(=O)Nc1ccccc1 (configuration not stated),-13,1,8%,-1%,-6%,0%
COc1cc(CN2C[C@@H](CO)O[C@@H](n3cnc4c(NCCCO)ncnc43)C2)cc(OC)c1OC,-6,4,15%,2%,3%,0%
Cc1onc(-c2ccccc2)c1C(=O)NC(=S)Nc1sc2c(c1C#N)CCC(C)C2 (configuration not stated),35*,3,-10%,0%,1%,x
O=C(CCCn1c(=O)c2ccccc2n(CC(=O)Nc2cccc(C(F)(F)F)c2)c1=O)NCc1ccc2c(c1)OCO2,-7,x,9%,1%,5%,-4%
Cc1cc(=O)n2nc(N3CCCC(C(=O)NCCc4ccccc4)C3)sc2n1 (configuration not stated),-6,-11,13%,0%,5%,-1%
COc1ccc(C(=O)CCN2CCN(c3ccccc3F)CC2)cc1,-10,-99*,u,-2%,u,-1%
Cn1c2ccccc2c2cnn(CC(=O)Nc3ccccc3Br)c(=O)c21,3,-16,17%,-3%,4%,-11%
